Compound activity: PubChem, National Center for Advancing Translational Sciences (NCATS)
RE007 growth inh: less growth of the S. pombe RE007 Vpr strain; S. pombe RE007 Vpr strain, BacTiter-Glo ATP luminescence, 24 h; Potency, µM (doses to about 92.2 µM), most hits filed as inhibitors; hit rate 0.21% among 360,000; AID 651644; active means well fitted falling curve with a large enough effect; inconclusive means small, poorly fitted or top-dose-only effect; inactive means no such curve, though single readings can be large or run the other way; further: nearly all actives have a fitted effect of over 50% in size
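Fission yeast strain RE007, carrying one chromosomally integrated HIV-1 vpr copy, was seeded at OD 0.01 in PMG+AL medium with 23 nL pinned compound. After 24 h at 30 °C and 99% humidity, viability was read by BacTiter-Glo luminescence.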
Sm TGR block: inhibitors of Schistosoma mansoni thioredoxin glutathione reductase; purified TGR, DTNB reduction, TNB absorbance 405 nm; Potency, µM (top dose mostly 114 µM), usual class: inhibitors; hit rate 3% among 360,000; AID 485364; further: nearly all actives have a fitted effect of over 60% in size
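Kinetic colorimetric format: TGR-catalysed, NADPH-driven DTNB reduction monitored via TNB absorbance. Enzyme dispensed at 20 nM; compound exposure 15 min at room temperature before reaction start.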
TbPYK inhibitor: T. brucei pyruvate kinase inhibition; hit rate 0.12% among 410,000; Potency, µM (highest dose often 76.8 µM), actives largely listed as inhibitors; AID 624173; Q57TT1; TbPYK enzyme, Kinase-Glo Plus ATP luminescence, 45 min; further: nearly all actives have a fitted effect of over 50% in size
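Luminescence from Kinase-Glo Plus, added after a 45-minute room-temperature reaction, served as the end-point read-out. The enzyme and substrate were preincubated with compound before ADP (130 uM final) initiated turnover. Concentration-effect curves came from normalized qHTS data.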
LmPK inh: inhibitors of Leishmania mexicana pyruvate kinase. purified LmPK, Kinase-Glo ATP luminescence, 1 h. Potency, µM (series often up to 57.5 µM), usual class: inhibitors. hit rate 0.37% among 290,000. AID 1721
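qHTS format; LmPK 0.1 nM; substrates PEP 0.5 mM and ADP 0.1 mM. One-hour room-temperature incubation, then coupled luciferase luminescence; 0.5 nM enzyme wells mark activation.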
Giardia FBPA inh: inhibitors of Giardia lamblia fructose-1,6-bisphosphate aldolase. A8B2U2. purified Giardia FBPA. Potency, µM (titrated, usually from 59.6 µM), hits mostly inhibitors. hit rate 0.71% among 290,000. AID 2451; further: nearly all actives have a fitted effect of over 55% in size
Target sequence (A8B2U2 whole entry, looked up): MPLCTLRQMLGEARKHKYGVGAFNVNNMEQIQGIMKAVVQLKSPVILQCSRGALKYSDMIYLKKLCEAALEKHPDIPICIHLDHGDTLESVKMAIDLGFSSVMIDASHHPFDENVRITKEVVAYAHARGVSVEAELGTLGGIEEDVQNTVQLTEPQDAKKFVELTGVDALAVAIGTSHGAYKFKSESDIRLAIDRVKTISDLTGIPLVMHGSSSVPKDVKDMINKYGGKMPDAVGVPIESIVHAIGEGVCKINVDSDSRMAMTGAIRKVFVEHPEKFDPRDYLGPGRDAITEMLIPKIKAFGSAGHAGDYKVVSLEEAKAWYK
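Giardia FBPA (40 nM reagent) was preincubated 10 min at RT with compound (up to 57.5 uM final), then substrate plus GAPDH/TPI/NAD/arsenate coupling system with diaphorase/resazurin was added; resorufin fluorescence (525/598 nm) was read after 20 min.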
Large screens that a line does not name were inactive. In the library only some 3.3% were active in any assay of this set; here they are far more common. Unless noted, the call rests on the fitted dose curve; in most records, active means well fitted curve in the direction sought with a large enough effect; inconclusive means small, poorly fitted or top-dose-only effect, or another doubt; inactive means no such curve, though single readings can be large; an effect the other way counts as inactive or inconclusive.

CCOC(=O)c1cc(-c2csc(-c3cccc(Cl)c3)n2)on1	none
O=C(Nc1ncc(S(=O)(=O)c2ccc([N+](=O)[O-])cc2)s1)c1cccnc1	Sm TGR block 28µM
C[C@@H]1C(=O)O[C@H]2C[C@@]34[C@H]5C[C@@H](C(C)(C)C)[C@]36[C@H](OC(=O)[C@H]6O)O[C@]4(C(=O)O5)[C@]21O	none (no result: RE007 growth inh, Sm TGR block, TbPYK inhibitor, LmPK inh)
CCc1ccc(NC(=O)CSc2nc(=O)n(Cc3ccccn3)c3c2CCC3)cc1	none (no result: RE007 growth inh, LmPK inh, Giardia FBPA inh)
Cc1nc2ccccc2n1/N=C/c1ccc([N+](=O)[O-])s1	RE007 growth inh inconclusive
COC(=O)c1sc(NC(=O)c2cc(-c3ccccc3)nc3ccccc23)c(C#N)c1C	TbPYK inhibitor inconclusive, Giardia FBPA inh 1.41µM
O=C(/C=C/c1c(F)cccc1Cl)Nc1ccc(S(=O)(=O)Nc2ncccn2)cc1	none
Cc1ccc(C)c(S(=O)(=O)Nc2cc(SCC(=O)O)c(O)c3ccccc23)c1	Sm TGR block 3.5µM, TbPYK inhibitor 16µM, LmPK inh 14µM, Giardia FBPA inh 2.2µM
CCN(CC)Cc1c(O)ccc2c(-c3ccccc3)cc(=O)oc12	none
O=S(=O)(NC(=S)NC1CCCCC1)c1cccs1	Sm TGR block 25.1µM, Giardia FBPA inh inconclusive
CCOc1ccc(Nc2nc(N)nc(CCl)n2)cc1	Sm TGR block 25µM
CCC(C(=O)NCCN1CCOCC1)n1c2ccccc2c2nc(=O)cc(C)n21 (stereo unspecified)	none (no result: Giardia FBPA inh)
CC(C)(C)C(=O)/C(=C\c1ccc([N+](=O)[O-])cc1)n1cncn1	Sm TGR block 2.2µM (no result: RE007 growth inh, TbPYK inhibitor)
O=C(CC(=O)c1ccccc1)Nc1ccc(Cl)cc1	Sm TGR block 32µM
Cc1[nH][nH]c(=O)c1C(c1c(C)[nH][nH]c1=O)c1cn(C)c2ccccc12	Giardia FBPA inh 2.8µM
CN(Cc1cccnc1)C(=O)CC1C(=O)NCCN1CC(c1ccccc1)c1ccccc1 (stereo unspecified)	Sm TGR block inconclusive
Cc1ccc(/C(C#N)=C\c2ccc(N3CCOCC3)o2)cc1	RE007 growth inh inconclusive, Sm TGR block 3.2µM, TbPYK inhibitor inconclusive, Giardia FBPA inh inconclusive
Cc1cc2c(N)cccc2nn1	Sm TGR block 25µM, LmPK inh inconclusive, Giardia FBPA inh inconclusive
COc1ccc2c(c1)Cc1sc(NC(C)=O)nc1-2	Sm TGR block 56µM, TbPYK inhibitor inconclusive, Giardia FBPA inh inconclusive
Cc1ccc(-c2nnn(CC(=O)N(c3ccccc3)C(C(=O)NC3CCCC3)c3ccncc3)n2)o1 (stereo unspecified)	none (no result: Giardia FBPA inh)
N#Cc1cc(Sc2ccccn2)c([N+](=O)[O-])cc1C#N	Sm TGR block 35µM, Giardia FBPA inh inconclusive
NC(=O)c1ccccc1N/C=C/C(=O)c1ccc(F)cc1	LmPK inh 8.9µM (no result: RE007 growth inh)
CCOc1cccc(CNc2ccc(O)cc2)c1OCc1ccc(Cl)cc1Cl	RE007 growth inh inconclusive, Sm TGR block inconclusive, TbPYK inhibitor inconclusive, Giardia FBPA inh 13µM
O=C1c2ccc([N+](=O)[O-])cc2S(=O)(=O)N1Cc1ccccc1	RE007 growth inh inconclusive, Sm TGR block 17.8µM
Cc1cccc(-c2oc3ccccc3c2C#CCCO)c1	Sm TGR block 16µM
Cc1c(NS(=O)(=O)c2ccccc2)cc(Cl)c(O)c1C	Sm TGR block 3.5µM, Giardia FBPA inh inconclusive
OC(CCN1CCCCC1)(c1ccccc1)c1ccccc1	none
Cn1c2ccccc2c(=O)c2c(=O)n(Cc3ccco3)c(-c3ccc(Cl)cc3Cl)nc21	Sm TGR block 14µM (no result: RE007 growth inh, TbPYK inhibitor)
CSc1nc(O)c(N=Nc2ccc(F)cc2F)c(=O)[nH]1	RE007 growth inh 25µM, LmPK inh 16µM
N#C/C(=C\c1ccc(N2CCOCC2)o1)C(=O)NC1CCCCC1	Sm TGR block 35µM
Cc1cc2n(n1)SC(Nc1ccc(F)c(Cl)c1)N2 (stereo unspecified)	Sm TGR block 8.9µM, Giardia FBPA inh inconclusive
CC(=O)c1cc(CN2CCN(CCc3ccccc3)C(CCO)C2)cs1 (stereo unspecified)	none
COc1cc(CN2CCCCC2C(=O)Nc2ccc(Oc3ccccc3)nc2)ccc1O (stereo unspecified)	Sm TGR block 1.8µM
CCOC(=O)c1sc2c(c1C)C(c1cccs1)C1=C(CCCC1=O)N2 (stereo unspecified)	none
Cc1nnc(SCC(=O)N2CC(=O)Nc3ccccc32)n1C	none
O=C(O)C1=C[C@@H](c2ccc(C(F)(F)F)cc2)C[C@@H](OCc2ccc(CO)cc2)O1	Sm TGR block 40µM
CCSc1nnc([C@H](Cc2ccccc2)NC(=O)OC(C)(C)C)o1	none
Cc1cc2c(s1)c(C=O)c(C(=O)NCc1ccccc1F)n2C	none (no result: RE007 growth inh, TbPYK inhibitor, LmPK inh, Giardia FBPA inh)
CC(C)C(=O)c1cn(CC(=O)NCc2ccc3c(c2)OCO3)c2ccccc12	none
CN1CCN(c2nc(-c3cccc([N+](=O)[O-])c3)nc3ccccc23)CC1	none
CCc1cc2c(=O)c(-c3nc4ccccc4n3C)c(C)oc2c(CN2CCN(CCO)CC2)c1O	none
CCOC(=O)C1=C(O)/C(=C\c2ccc(CNC(=O)C(=O)Nc3ccccc3)o2)N=C1C	Sm TGR block 8.9µM, Giardia FBPA inh inconclusive
O=C(O)c1ccccc1SC1CC(=O)N(c2ccc3c(c2)OCO3)C1=O (stereo unspecified)	RE007 growth inh 22.4µM, Sm TGR block 2.24µM
O=C(Nc1ccccc1F)c1ccc(CSc2ncccn2)cc1	LmPK inh 16µM
COc1cccc(CN2CCN(c3ncccn3)CC2)c1OC	Giardia FBPA inh inconclusive
O=C(NCCc1ccccn1)c1cccc(S(=O)(=O)N2CCCCCC2)c1	none
O=C(NCCc1ccccn1)c1cccc(S(=O)(=O)N2CCc3ccccc32)c1	Sm TGR block 40µM
CCN(CC)C(=O)c1ccc(S(=O)(=O)Cc2ccc(C)cc2)c([N+](=O)[O-])c1	Sm TGR block 7.9µM
C#CCOCCOCCOCCNc1nc(N2CCN(C(=O)[C@H](C(C)C)n3cc(CCO)nn3)CC2)nc(N2CCN(C(=O)[C@H](Cc3ccc(O)cc3)n3cc(CCO)nn3)CC2)n1	none (no result: Sm TGR block, LmPK inh, Giardia FBPA inh)
CN(Cc1ccncn1)C(=O)CC1C(=O)NCCN1Cc1cccc(Oc2ccccc2)c1 (stereo unspecified)	Sm TGR block 44.7µM
CCc1ccc(S(=O)(=O)Nc2cc(SCC(=O)O)c(O)c3ccccc23)cc1	Sm TGR block 6.3µM, TbPYK inhibitor inconclusive, LmPK inh inconclusive, Giardia FBPA inh 4.5µM
Cc1ccc(N2C(=O)C3ON(c4ccccc4)C(c4ccncc4)C3C2=O)c(C)c1 (stereo unspecified)	Sm TGR block 50µM
Cc1ccc(CN2CCN(Cc3cnn(-c4ccc(Cl)cc4)c3)CC2CCO)o1 (stereo unspecified)	none
CN1CC(=O)Nc2cc(C(=O)O)ccc21	none (no result: RE007 growth inh, LmPK inh, Giardia FBPA inh)
O=C(c1[nH]c(C(F)(F)F)nc1-c1ccccc1)N1CCN(c2ncc(C(F)(F)F)cc2Cl)CC1	none (no result: Sm TGR block, LmPK inh, Giardia FBPA inh)
Cc1ccc(C(=O)NC(=S)Nc2ccc(S(=O)(=O)N(C)c3ccccc3)cc2)cc1	none
O=C1c2cc(CO)cc(O)c2C(=O)c2c(O[C@@H]3OC(CO)[C@@H](O)[C@@H](O)[C@@H]3O)cccc21 (stereo partly specified)	none (no result: Sm TGR block, LmPK inh, Giardia FBPA inh)
OC(CN1CCN(Cc2ccc3c(c2)OCO3)CC1)c1c[nH]c2ccccc12 (stereo unspecified)	none
Cc1cc(C(=O)CS(=O)(=O)c2ccc(F)cc2)cc(C)c1O	Sm TGR block 14µM
CCn1cc(C(=O)N2CCN(c3ccc(F)cc3)CC2)c(=O)c2cc(S(=O)(=O)N(C)C3CCCCC3)ccc21	none (no result: RE007 growth inh, LmPK inh, Giardia FBPA inh)
